# The panel holds about 83,000 compounds, 20% with a hit somewhere; the sample as a whole holds those more often.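 Cell lines were cultured in 96-well plates, exposed to a single compound concentration, and assessed for percent growth 48 hours later.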 A number with no mark means an inactive call. Activity calls are given as the source filed them. The calls were made as follows: active = growth percent below 10; inactive = the rest.
# System: OVCAR-3 ovarian
# Assay: NCI-60 one-dose screen, 48 h (100 = growth as untreated, 0 = no growth, -100 = all killed)
# Conditions: 10 µM unless noted
row,Structure (SMILES),growth
1,Cc1ccc(C2=NN(c3ccc(S(N)(=O)=O)cc3)C(c3cn(-c4ccccc4)nc3-c3ccccc3)C2)cc1 (stereo not drawn),56.1%
2,CCN1C(=O)N(CC)C2C1NN=c1s/c(=C\c3cccc(F)c3)c(=O)n12 (stereo not drawn),-2.21% (active)
3,O=c1[nH]c(-c2cn(-c3ccc(Cl)cc3)nn2)nc2ccccc12,85.4%
4,C=CCN=C1NC(=O)/C(=C/c2cc(C(C)(C)C)c(O)c(C(C)(C)C)c2)S1,46.9%
5,O=c1[nH]c(CN2CCN(c3ccccc3F)CC2)nc2sc3c(c12)CCC3,118%
6,COc1ncc(-c2ccc3ncnc(Nc4cccc(Cl)c4)c3c2)cc1NS(=O)(=O)C1CC1,20.1%
7,Nc1nc(Cl)c2c(ncn2Cc2ccc(CCl)cc2)n1,68.3%
8,O=S(=O)(NCCCNc1cc(-c2cn(-c3ccccc3)nc2-c2cccc(O)c2)ccn1)c1cccc2ccccc12,49.8%
9,CC1CCN(C(=O)CSc2nc3sc4c(c3c(=O)[nH]2)CCCC4)CC1,116%
10,Cc1cc(Nc2nc(C(=O)Nc3ccccc3)nc3ccccc23)n[nH]1,78.1%
11,O=[N+]([O-])c1cc(S(=O)(=O)OCC2CO2)ccc1Cl (stereo not drawn),108%
12,N#CC1=C(N)n2nc(-c3ccncc3)nc2NC1c1cccc2ccccc12 (stereo not drawn),97.4%
13,O=C1NC(Cc2c[nH]c3ccccc23)C(=O)N1Cc1ccc(Cl)cc1 (stereo not drawn),106%
14,CSc1ccccc1C#C/C=C\C#Cc1ccccc1N1CCCC1=O,50.9%
15,CC(C)CCN(CCCNc1c2c(nc3ccccc13)CCCC2)CCC(C)C,93.9%
16,O=C(CC(O)c1ccncc1)c1ccccc1 (stereo not drawn),-60.5% (active)
17,Nc1c(C(=O)Nc2cccc([N+](=O)[O-])c2)sc2nc3c(cc12)C(O)CCC3 (stereo not drawn),33.1%
18,CCN(CC)CCSc1c2ccc(Cl)cc2nc2ccc(OC)cc12,24.5%
19,CNC(=O)Cc1nc(-c2cccc(NS(=O)(=O)c3c(F)cccc3F)c2F)c(-c2ccnc(Nc3ccccc3)n2)s1,77.2%

row,Structure (SMILES),growth
1,CC(=O)Nc1ccc(S(=O)(=O)N2C(=O)CCC2C(=O)Nc2ccccc2)cc1 (stereo not drawn),28.1%
2,Nc1cccc2c1CN(C1CCC(=O)NC1=O)C2=O (stereo not drawn),108%
3,C=CC(=O)N[C@H](/C=C/C(=O)OCC)Cc1ccc(-c2cc(Cl)cc(Cl)c2)cc1,89.5%
4,CCOC(=O)CC(C#N)(CC(=O)OCC)C(=O)OCC,112%
5,CCN(CC)CCCNc1nc(C)cc(Nc2ccc3nc(C)cc(N)c3c2)n1,106%
6,O=c1cc(C2NCCc3c2[nH]c2ccccc32)c2c(ccc3ccccc32)o1 (stereo not drawn),95.1%
7,Nc1nc(N)c2nc(CNc3ccc(C(=O)CC(CCC(=O)O)C(=O)O)cc3)cnc2n1 (stereo not drawn),49.8%
8,O=C1Nc2cc(Cl)ccc2/C1=C/c1ccc(N2CCOCC2)s1,115%
9,O=S(=O)(NCCCNc1nccc(-c2c(-c3ccccc3)nc3sccn23)n1)c1ccc(F)cc1,49.6%
10,O=Nc1c(-c2c(O)[nH]c3ccc([N+](=O)[O-])cc23)[nH]c2ccc(O)cc12,4.31% (active)
11,CC/C=C\C[C@H](O)C/C=C1/C(=O)C(Cl)=C[C@@H]1C/C=C\CCCC(=O)OC,-87.8% (active)
12,CCOC(=O)CC/C(C)=N\Nc1ccc([N+](=O)[O-])cc1,86.1%
13,CC(C)N(Cc1ccc(CN(C(=O)CCl)C(C)C)cc1)C(=O)CCl,-76.1% (active)
14,COc1cc(CCn2nnc3c(NCCCCO)ncnc32)cc(OC)c1,107%
15,CCN1C(=O)N(CC)C2Nn3c(s/c(=C\c4cccc(F)c4)c3=O)=NC21 (stereo not drawn),43%
16,O=C1c2ccccc2C(=O)c2c1oc1oc3c(c(=O)c21)c(=O)n(-c1ccccc1)c1ccccc31,2.15% (active)
17,Cc1c(C2=NNC(c3ccc4c(c3)OCO4)C2)[n+]([O-])c2ccccc2[n+]1[O-] (stereo not drawn),93.4%
18,c1ccc(CCn2nnc3c(Nc4ccc(N5CCOCC5)cc4)ncnc32)cc1,85.9%
19,COc1ccc(C2SCC(=O)N2NC(=O)c2ccc(NC(=O)c3ccccn3)cc2)cc1OC (stereo not drawn),101%
